# Results taken from PubChem BioAssay (NCI).
# Values joined by “and” are separate entries in the source; they are usually repeats but may differ in a detail not shown here. Equal entries are not always repeated. The panel holds about 83,000 compounds, 20% with a hit somewhere; the sample as a whole holds those more often.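 For each line, cells grew in 96-well plates with the test compound present at a single concentration for 48 hours.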 Active and inactive are the calls of the source. How the source made its calls: active means growth percent below 10; inactive means the rest.
# Tests used:
# Test in all cases: NCI-60 one-dose screen, 48 h (100 = growth as untreated, 0 = no growth, -100 = all killed)
# NCI-H23 lung = system: NCI-H23 lung
# NCI-H226 lung = system: NCI-H226 lung
# NCI-H322M lung = system: NCI-H322M lung
# HOP-62 NSCLC = system: HOP-62 NSCLC
# NCI-H460 lung = system: NCI-H460 lung
# HOP-92 NSCLC = system: HOP-92 NSCLC
# NCI-H522 lung = system: NCI-H522 lung
# 786-0 renal = system: 786-0 renal
# COLO 205 colon = settings: 10 µM unless noted
# DU-145 prostate = system: DU-145 prostate
# K-562 leukemia = system: K-562 leukemia
# MALME-3M melanoma = system: MALME-3M melanoma
# MDA-MB-231 breast = system: MDA-MB-231 breast
# RXF 393 renal = system: RXF 393 renal
# SF-268 CNS = system: SF-268 CNS
# SF-295 CNS = system: SF-295 CNS
# SF-539 CNS = system: SF-539 CNS
# UACC-257 melanoma = system: UACC-257 melanoma
# M14 melanoma = system: M14 melanoma
# A549/ATCC NSCLC = settings: 10 µM unless noted
structure (smiles),measurement,setting,value
Cc1[nH]c(-c2nc3ccccc3[nH]2)c(C)c1C(=O)NC(C)C1CCCCC1 (configuration not stated),growth,NCI-H23 lung; 10 µM,87.1% (inactive)
same,growth,NCI-H23 lung; 100 µM,-84.8% (active)
same,growth,NCI-H226 lung; 10 µM,81.1% (inactive)
same,growth,NCI-H226 lung; 100 µM,-53% (active)
same,growth,NCI-H322M lung; 10 µM,89.1% (inactive)
same,growth,NCI-H322M lung; 100 µM,-96.3% (active)
same,growth,HOP-62 NSCLC; 10 µM,95.5% (inactive)
same,growth,HOP-62 NSCLC; 100 µM,-54.4% (active)
same,growth,NCI-H460 lung; 10 µM,98.1% (inactive)
same,growth,NCI-H460 lung; 100 µM,-72% (active)
same,growth,HOP-92 NSCLC; 10 µM,78.7% (inactive)
same,growth,HOP-92 NSCLC; 100 µM,-50.9% (active)
same,growth,NCI-H522 lung; 10 µM,80.9% (inactive)
same,growth,NCI-H522 lung; 100 µM,-36.1% (active)
same,growth,786-0 renal; 10 µM,95.2% (inactive)
same,growth,786-0 renal; 100 µM,-31.1% (active)
same,growth,COLO 205 colon,-60.3% [100 µM] (active)
same,growth,DU-145 prostate; 10 µM,98.8% (inactive)
same,growth,DU-145 prostate; 100 µM,-96.3% (active)
same,growth,K-562 leukemia; 10 µM,68.7% (inactive)
same,growth,K-562 leukemia; 100 µM,-24.3% (active)
same,growth,MALME-3M melanoma; 10 µM,82.1% (inactive)
same,growth,MALME-3M melanoma; 100 µM,-72.6% (active)
same,growth,MDA-MB-231 breast; 10 µM,70.3% (inactive)
same,growth,MDA-MB-231 breast; 100 µM,-70.8% (active)
same,growth,RXF 393 renal; 10 µM,77.2% (inactive)
same,growth,RXF 393 renal; 100 µM,-92% (active)
same,growth,SF-268 CNS; 10 µM,94.9% (inactive)
same,growth,SF-268 CNS; 100 µM,-71.4% (active)
same,growth,SF-295 CNS; 10 µM,101% (inactive)
same,growth,SF-295 CNS; 100 µM,-88.8% (active)
same,growth,SF-539 CNS; 10 µM,89.4% (inactive)
same,growth,SF-539 CNS; 100 µM,-97.7% (active)
same,growth,UACC-257 melanoma; 10 µM,87% (inactive)
same,growth,UACC-257 melanoma; 100 µM,-64.6% (active)
same,growth,M14 melanoma; 10 µM,83.1% (inactive)
same,growth,M14 melanoma; 100 µM,-73.2% (active)
CC1CCCc2sc3nc(NNC(=O)c4cnccn4)n(-c4ccccc4)c(=O)c3c21 (configuration not stated),growth,NCI-H23 lung; 10 µM unless noted,23.9% (inactive) and 20.2% (inactive)
same,growth,NCI-H226 lung; 10 µM unless noted,-2.24% (active) and -5.33% (active)
same,growth,NCI-H322M lung; 10 µM unless noted,15.9% (inactive) and 6.48% (active)
same,growth,HOP-62 NSCLC; 10 µM unless noted,4.44% (active) and 1.42% (active)
same,growth,NCI-H460 lung; 10 µM unless noted,3.62% (active) and -47.3% (active)
same,growth,HOP-92 NSCLC; 10 µM unless noted,44% (inactive) and 42.3% (inactive)
same,growth,NCI-H522 lung; 10 µM unless noted,-10.4% (active) and 6.49% (active)
same,growth,A549/ATCC NSCLC,3.51% (active) and 7.07% (active)
same,growth,786-0 renal; 10 µM unless noted,16.1% (inactive) and 6.45% (active)
same,growth,COLO 205 colon,4.98% (active) and -2.77% (active)
same,growth,DU-145 prostate; 10 µM unless noted,12.2% (inactive) and 12.9% (inactive)
same,growth,K-562 leukemia; 10 µM unless noted,14.2% (inactive) and 13.4% (inactive)
same,growth,MALME-3M melanoma; 10 µM unless noted,15.9% (inactive) and 11.2% (inactive)
same,growth,MDA-MB-231 breast; 10 µM unless noted,28.9% (inactive) and 25.5% (inactive)
same,growth,RXF 393 renal; 10 µM unless noted,11.2% (inactive) and -15.9% (active)
same,growth,SF-268 CNS; 10 µM unless noted,14.5% (inactive) and 5.5% (active)
same,growth,SF-295 CNS; 10 µM unless noted,22.7% (inactive) and 11.3% (inactive)
same,growth,SF-539 CNS; 10 µM unless noted,6.89% (active) and 6.17% (active)
same,growth,UACC-257 melanoma; 10 µM unless noted,-7.57% (active) and -18.3% (active)
same,growth,M14 melanoma; 10 µM unless noted,7.99% (active) and -2.42% (active)
COc1cc(C(=O)c2ccc3c(c2)OCO3)cc(OC)c1OC,growth,NCI-H23 lung; 10 µM unless noted,49.2% (inactive) and 40.8% (inactive)
same,growth,NCI-H226 lung; 10 µM unless noted,52.4% (inactive) and 72.9% (inactive)
same,growth,NCI-H322M lung; 10 µM unless noted,41% (inactive) and 55.4% (inactive)
same,growth,HOP-62 NSCLC; 10 µM unless noted,38.8% (inactive) and 41.6% (inactive)
same,growth,NCI-H460 lung; 10 µM unless noted,14.3% (inactive) and 10.9% (inactive)
same,growth,HOP-92 NSCLC; 10 µM unless noted,37.9% (inactive) and 62.8% (inactive)
same,growth,NCI-H522 lung; 10 µM unless noted,44.6% (inactive) and -30.4% (active)
same,growth,A549/ATCC NSCLC,33.9% (inactive) and 34.9% (inactive)
same,growth,786-0 renal; 10 µM unless noted,56.2% (inactive) and 46% (inactive)
same,growth,COLO 205 colon,19.2% (inactive) and 20.8% (inactive)
same,growth,DU-145 prostate; 10 µM unless noted,10.4% (inactive) and 27.7% (inactive)
same,growth,K-562 leukemia; 10 µM unless noted,10.7% (inactive)
same,growth,MALME-3M melanoma; 10 µM unless noted,14.5% (inactive) and 34.1% (inactive)
same,growth,MDA-MB-231 breast; 10 µM unless noted,53.2% (inactive) and 47.4% (inactive)
same,growth,RXF 393 renal; 10 µM unless noted,28.3% (inactive) and 4.22% (active)
same,growth,SF-268 CNS; 10 µM unless noted,37.3% (inactive) and 40.6% (inactive)
same,growth,SF-295 CNS; 10 µM unless noted,9.91% (active) and 9.21% (active)
same,growth,SF-539 CNS; 10 µM unless noted,18.4% (inactive) and -1.47% (active)
same,growth,UACC-257 melanoma; 10 µM unless noted,18.6% (inactive) and 49.4% (inactive)
same,growth,M14 melanoma; 10 µM unless noted,21% (inactive) and 19.9% (inactive)
